# Screening data deposited in PubChem BioAssay by National Center for Advancing Translational Sciences (NCATS).
# Akt phos inh: blocks phosphorylation of Akt. 360,000 tested, 0.32% active. activity change, % for hits at 50 µM. Neuro2A IGF-stimulated pAkt S473 HTRF, 20 min; stronger effect = lower value; in the data active means activity change below about -80%; inconclusive means mostly about -51% to -80%; further: on the % scale 0 is the no-effect control and ±100 the full control effect
#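 Neuro2A cells (4,500/well, DMEM with 0.5% FBS) were treated with compound at a single 50 µM final concentration, stimulated with 6 nM IGF for 20 min at 37 °C, and lysed. Phospho-Akt Ser473 was read by HTRF as 665/615 ratio ×10^4.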
# ClpP mod: qHTS Assay for Activators of ClpP; 340,000 tested, 1.9% active; Potency, µM (titrated, usually from 57.5 µM), for inactives: top-dose activity change, negative = active; AID 651965, 2013; ATP-dependent Clp protease proteolytic subunit (Bacillus subtilis (strain 168)), P80244; purified B. subtilis ClpP, FRET peptide cleavage, 20 min; active means well fitted falling curve with a large enough effect; inconclusive means small, poorly fitted or top-dose-only effect; inactive means no such curve, though single readings can be large or run the other way; further: potency means the concentration at half of the fitted maximal effect; the source files actives as falling curves though it sought activators and does not explain the sign; nearly all actives have a fitted effect of over 65% in size
#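 Buffer: 100 mM Tris/HCl pH8, 100 mM KCl, 0.05% low protease BSA, 2.5% glycerol, 0.01% Tween-20. ClpP 10 microg/mL final; 20 min RT; delta FRET normalized to ADEP and DMSO controls.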
# RXFP1 antagonist: RXFP1 (human) relaxin receptor antagonism; activity change, negative = inhibition, % at 57.5 µM; HEK293-RXFP1, relaxin-stimulated cAMP HTRF, 30 min; stronger effect = lower value; Q9HBX9; 350,000 tested, 0.59% active;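 active means activity change of -60% or lower, but not beyond a set lower limit; inconclusive means change between -60% and -40%, or beyond the set limit; inactive means change above -40%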; further: on the % scale 0 is the no-effect control and ±100 the full control effect
# Target sequence (Q9HBX9 whole entry, looked up): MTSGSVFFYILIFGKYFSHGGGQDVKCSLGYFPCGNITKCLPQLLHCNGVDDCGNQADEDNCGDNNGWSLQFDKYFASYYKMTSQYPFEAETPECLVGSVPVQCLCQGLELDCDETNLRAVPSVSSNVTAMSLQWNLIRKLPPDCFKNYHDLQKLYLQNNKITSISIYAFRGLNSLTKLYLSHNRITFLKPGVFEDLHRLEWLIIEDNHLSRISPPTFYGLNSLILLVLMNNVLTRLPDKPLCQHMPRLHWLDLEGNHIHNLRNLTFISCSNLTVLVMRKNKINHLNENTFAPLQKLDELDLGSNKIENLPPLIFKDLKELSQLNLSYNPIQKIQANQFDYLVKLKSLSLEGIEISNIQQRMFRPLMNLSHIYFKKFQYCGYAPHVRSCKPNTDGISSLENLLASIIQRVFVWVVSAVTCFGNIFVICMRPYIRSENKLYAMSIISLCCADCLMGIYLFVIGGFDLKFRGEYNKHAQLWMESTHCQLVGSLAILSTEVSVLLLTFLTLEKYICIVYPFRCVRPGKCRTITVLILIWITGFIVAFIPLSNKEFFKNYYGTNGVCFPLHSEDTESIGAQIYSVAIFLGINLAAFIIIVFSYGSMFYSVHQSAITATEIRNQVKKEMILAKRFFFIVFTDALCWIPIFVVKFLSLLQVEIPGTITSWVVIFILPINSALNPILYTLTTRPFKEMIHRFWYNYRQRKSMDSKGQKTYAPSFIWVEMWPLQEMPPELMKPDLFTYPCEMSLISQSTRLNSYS
# RXFP1 agonist: activates the human relaxin receptor RXFP1. Potency, µM (highest dose often 57.5 µM), for the others: at the top dose activation, most hits filed as activators. Q9HBX9. HEK293T-RXFP1 cAMP TR-FRET, 30 min; response scale: percent of porcine relaxin response, buffer zero. 370,000 tested, 0.3% active; active means well fitted activation curve with a large enough effect; inconclusive means small, poorly fitted or top-dose-only effect; further: potency means the concentration at half of the fitted maximal effect; on the % scale 0 is the no-effect control and ±100 the full control effect; nearly all actives have a fitted effect of over 60% in size
#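 HEK293 cells stably expressing RXFP1, treated 30 min at 37C with compounds plus PDE4 inhibitor Ro 20174; cAMP measured by HTRF TR-FRET. Normalized to buffer and 29 nM porcine relaxin; EC50 by Hill fit.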
# gsp antag: gsp mutant antagonism | Potency, µM (top dose mostly 76.9 µM), inactives show at the top dose activity change, negative = inhibition, hits mostly inhibitors | gsp-mutant cells, cAMP HTRF, 30 min | 340,000 tested, 0.4% active; calls by dose curve; cell line not stated here;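 further: intracellular cAMP measured with PDE inhibitor Ro 20-1724 present during compound exposure; potency means the concentration at half of the fitted maximal effect; on the % scale 0 is the no-effect control and ±100 the full control effect; nearly all actives have a fitted effect of over 65% in size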
#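 Cells in G418 medium, seeded 16-24 h, 37C; buffer exchange to DPBS + 1 mM CaCl2, 0.5 mM MgCl2, 0.05% BSA; cpds in DMSO + […] (300 uM stock), 30 min 37C; HTRF cAMP detection.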
# gsp agonist: agonists of gsp mutant (McCune-Albright syndrome); Potency, µM (doses to about 76.9 µM), for inactives: top-dose activation (cAMP increase), most hits filed as activators; AID 624287; gsp mutant cells, cAMP HTRF, 30 min; 340,000 tested, 0.13% active; active means well fitted activation curve with a large enough effect; inconclusive means small, poorly fitted or top-dose-only effect, or another doubt; inactive means no such curve, though single readings can be large or run the other way; cell line not stated here;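 further: phosphodiesterase inhibitor Ro 20-1724 added with compounds to block cAMP breakdown; potency means the concentration at half of the fitted maximal effect; nearly all actives have a fitted effect of over 60% in size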
#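 Cells in DMEM/10% FBS with G418 were pretreated with compounds in DMSO plus […] (300 uM stock) for 30 min at 37C. cAMP was measured by HTRF (cAMP-d2 plus anti-cAMP antibody-K) after 30 min at room temperature.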
# * = called active by the depositor; i = inactive; ? = inconclusive; nt = not tested or not shown; [ ] = dose if it differs, or a comment. Rows were chosen to be rich in hits. Some 2.7% of all compounds tested hit in one or more screens of this group.
SMILES,Akt phos inh,ClpP mod,RXFP1 antagonist,RXFP1 agonist,gsp antag,gsp agonist
CSc1nc(N)nc(SCC(=O)C23CC4CC(CC(C4)C2)C3)c1C#N,i,-4%,-3,1%,?,30%
O=C(N/N=C/c1cc(Br)c(O)c(Br)c1)c1cc2c(ccc3ccccc32)o1,i,-2%,-100*,6%,-30%,-36%[15.4 µM]
O=C(c1ccc2c(=O)n(C3CCCC3)c(=S)[nH]c2c1)N1CCCCCC1,i,nt,-63*,-1%,32µM*,-9%[15.4 µM]
CCCCn1c(=NC(=O)c2cccnc2)c(C#N)cc2c(=O)n3cccc(C)c3nc21,i,?,0,1%,-6%,1%
CCOC(=O)c1sc(=NC(=O)c2ccc(S(=O)(=O)N(C)c3ccccc3)cc2)n(C)c1C,i,?,3,4µM*,-4%,6%
CC(C)CN(CC(C)C)c1ccc(/C=C/c2ccnc3ccccc23)cc1,nt,0%,nt,nt,nt,nt
CCCCC(=O)OCCNC(=O)c1cc2ccccc2oc1=O,i,25µM*,6,2%,9%,-1%
Cc1[nH]c(=O)c(C#N)c2c1CCCC2,i,28µM*,2,0%,-2%,6%
Cc1ccc2[nH]c(=O)c(CN(CCO)C(=O)N(C)C)cc2c1,i,28µM*,1,nt,-3%,-4%
CCOC(=O)C(=O)N1CCN(c2nc(-c3ccc(Cl)cc3)cs2)CC1,i,nt,3,0%,-25%,-42%
C/C(=N\NC(=O)c1c(C)nc2ccccn12)c1ccc(N2CCOCC2)cc1,i,nt,5,14µM*,8%,?
CCCN=C1N(CC)C[C@@H]2[C@@H]3C(=O)N(C)C(=O)[C@@H]3[C@](CC)(C(=O)OC)N12,i,0%,nt,nt,10%,nt
COCCCN1C(=O)C(=O)/C(=C(/O)c2ccc(S(=O)(=O)N3CCOCC3)cc2)C1c1ccc(C(C)C)cc1 (stereo not given),i,nt,-2,0%,13%,10%
CC1CCCCN1Cc1c(O)ccc2c(=O)c(-c3ccc(Br)cc3)coc12 (stereo not given),i,4%,-9,9%,-6%,28%
CCCCCCC[n+]1ccc(/C=C/c2c(C)[nH]c3ccccc23)cc1,nt,-1%,nt,nt,nt,nt
CCCCCCCCC[n+]1cccc2c3ccccc3ccc21,i,?,-60*,0%,-14%,-1%
COc1cc(OC)cc(-c2ncc3ccccn23)c1,i,25µM*,-8,1%,-1%,?
C/C(=N\Nc1cc(C)nc(-c2ccccc2O)n1)c1ccccc1O,i,-4%,13,-1%,45µM*,23%
Cc1nc2cc(-c3cccc(Cl)c3)nn2c(N2CCN(C(=O)c3ccco3)CC2)c1C,nt,nt,nt,3%,nt,nt
CCCCCCCCC(=O)N/N=C(\C)c1ccc(O)cc1O,i,32µM*,-6,4%,3%,-21%
Cc1cccc(C)c1NC(=O)/C(=C/c1ccco1)c1ccccc1,i,-2%,7,1%,-10%,-15%
Cc1ccc(-c2nc(-c3cc4cc(Cl)ccc4oc3=O)sc2C)cc1,nt,-5%,nt,nt,nt,nt
CCCCNc1nc(CC)c2c(c1C#N)CCCC2,i,28µM*,-10,0%,-11%,?
CCOC(=O)C1=C(C)NC(=O)NC1C1CC=CCC1 (stereo not given),i,1%,-9,1%,11%,5%
CSc1ccc(CCNC(=O)C2CCN(c3ncnc4c3nc3n4CCCCC3)CC2)cc1,nt,-4%,0,2%,nt,nt
SMILES,Akt phos inh,ClpP mod,RXFP1 antagonist,RXFP1 agonist,gsp antag,gsp agonist
CCN1C[C@@H]2[C@@H]3C(=O)N(C)C(=O)[C@@H]3[C@](CC)(C(=O)OC)N2C1=NC,i,0%,nt,nt,9%,nt
CCOc1ccccc1N(CC(=O)Nc1ccccc1Br)S(=O)(=O)c1ccccc1,i,2%,2,nt,nt,-93%
CCCc1ccc2oc(C(=O)NCCN3CCCC(O)C3)c(C)c2c1 (stereo not given),i,-4%,-11,0%,-13%,6%
O=C(NC1CCCC1)C(c1ccccc1)n1c(CSCCOc2ccccc2)nc2ccccc21 (stereo not given),i,-3%,nt,nt,nt,nt
CCN1CCN(CCOc2ccccc2OCc2ccccc2)CC1,i,2%,-4,1%,14%,1%
O=C(CN1C(=O)NC2(CCCCC2)C1=O)NCCCSc1ccccc1,i,-2%,-2,0%,10%,4%
CCCCOc1ccc(N(CC(=O)NCCOC)C(=O)CCC(=O)Nc2ccccn2)cc1,i,-1%,-3,3%,32µM*,-10%
NC(=O)c1ccsc1NC(=O)COC(=O)Cc1cccc2ccccc12,i,-2%,-10,0%,35µM*,32%
CC(C)CN1C(=O)c2ccc(C(=O)Nc3ccncc3)cc2C1=O,i,-3%,-4,0%,28µM*,-65%
c1ccc(Cn2c(-c3ccccc3)nc3nc4ccccc4nc32)cc1,i,32µM*,-12,5%,-17%,27%
O=C(NCCCn1ccnc1)c1ccc(-c2ccccc2)cc1,i,-1%,2,0%,0%,-21%
CCN(C(=O)COC(=O)c1cc(-c2ccccc2)nc2ccc(Br)cc12)C1CCS(=O)(=O)C1 (stereo not given),i,-2%,7,25µM*,?,59%[15.4 µM]
OCC[C@H]1C[C@@H](O)[C@H](O)[C@@]2(CCc3ccccc3O2)O1,i,0%,nt,0%,4%,nt
Cc1ccc(N2C(=O)CC(NNc3nc4ccccc4s3)C2=O)cc1C (stereo not given),i,13µM*,-1,0%,-16%,2%
C=CCN(c1ccccc1)S(=O)(=O)c1cccc(C(=O)N2CCCC2)c1,i,1%,0,0%,10%,-1%
Cc1c(CN(C)C(=O)c2cc(-c3ccccc3)nc3ccc(Br)cc23)cnn1C,nt,-3%,nt,16µM*,nt,nt
CCOC(=O)C1CCCN(C(=O)/C=C/c2cccc([N+](=O)[O-])c2)C1 (stereo not given),i,25µM*,6,2%,-7%,?
CC(C)(C)c1ccc(OCC(=O)Nc2ccc(-c3nc4cccnc4o3)cc2)cc1,i,13µM*,-1,-1%,1%[15.4 µM],23%
CCn1c(NCCCO)nc2c(c1=O)C(C)(CC)Cc1ccccc1-2 (stereo not given),i,-5%,-1,-2%,-14%,-5%[15.4 µM]
CN(C)CCCNc1cc(C(C)(C)C)nc2c(-c3ccccc3)cnn12,i,nt,-61*,0%,1%,?
Cc1ccc(C)c2c1N(Cc1ccccc1)C(=O)C21OCCO1,i,0%,-12,2%,1%,1%
N[C@@H](Cc1cnc[nH]1)C(=O)Nc1ccc2ccccc2c1,i,0%,nt,nt,-6%,nt
